Values without a mark were called inactive. Inconclusive results are not listed. Calls of active or inactive are those of the source. Unless noted, calls follow the shape of the dose curve; as a rule, active = well fitted curve in either direction with a large enough effect (not every such curve was filed as active); inconclusive = small, poorly fitted or top-dose-only effect, or another doubt; inactive = flat fitted curve, though single readings scatter.

Experimental findings from PubChem BioAssay (NCATS) are described below.

The target of assay [1] is Lysosomal acid glucosylceramidase (Homo sapiens) (UniProt P04062). Kind of assay: Glucocerebrosidase-p2 (AID 348; in the data active = potency below about 10 µM; also: potency is read from the fitted curve at half-maximal effect). To be noted: purified GBA, blue fluorogenic substrate, 40 min. Put shortly: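 Normal human glucocerebrosidase (0.2 nM) with blue fluorogenic substrate (80 uM final) in citrate/phosphate pH 5.9 with 10mM sodium taurocholate, 0.01% tween-20; 40 min RT, NaOH/glycine stop; fluorescence Ex 365/Em 440; AC50 from a titration from 0.6 nM upwards.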

A short description of assay [2]: AP1 Signaling Pathway (AID 357).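 Also: ME-180 reporter cells stimulated with EGF at its EC50 level; % is scaled to controls: 0 for no effect and ±100 for the full control effect.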 To be noted: ME-180 AP-1-bla reporter, EGF-induced, beta-lactamase ratio, 5 h; at 7.69 µM (top of the series) unless noted. The procedure, abridged: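 Titration-series screen for positive or negative modulators of EC50 EGF-induced signaling in ME-180 cells carrying an AP-1-driven beta-lactamase reporter. After 5 hours at 37 degrees Celsius, CCF4 460nm/530nm emission ratio gave %Activity; AC50 values derived.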

Assay [3] deals with Cytochrome P450 1A2 (Homo sapiens) (UniProt P05177). The experiment in a line: p450-cyp1a2 (AID 410; calls by dose curve; also: potency is read from the fitted curve at half-maximal effect). To be noted: recombinant CYP1A2, luciferin-ME demethylation, luminescence; series mostly up to 11.4 µM. Put shortly:
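Luminescent demethylation readout: Luciferin-ME (100uM, equal to Km) turned over by 20nM CYP1A2 for 60 min at room temperature after NADPH regeneration addition, following 10 min compound preincubation. Normalization used 57 uM furafylline as full inhibition.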

Assay [4] in a line: NFAT Signaling Pathway (AID 444).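 Also: carbachol stimulus at about its EC50 of 1 µM final; % is scaled to controls: 0 for no effect and ±100 for the full control effect.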 The settings on record: Jurkat NFAT-bla M1, carbachol, beta-lactamase ratio, 5 h; at 7.69 µM (top of the series) unless noted. The procedure, abridged: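 Jurkat cells with NFAT-driven β-lactamase reporter and co-expressed M1 receptor, stimulated with carbachol (final 1 uM, ~EC50), compound titration, 5 h at 37 °C. CCF4 loaded 1 h at RT; 460/530 nm ratio gave %activity and AC50.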

Assay [5] is described as follows: Stat Signaling Pathway (AID 446).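 Also: ME-180 cervical cancer cells given 40 pM IL-6 alongside compound; SIE-controlled beta-lactamase reporter measured as 460/530 nm FRET emission ratio; % is scaled to controls: 0 for no effect and ±100 for the full control effect.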 To be noted: ME-180 (cervical carcinoma) SIE beta-lactamase reporter, IL-6 stimulated, 5 h; at 7.69 µM (top of the series) unless noted. The procedure, abridged: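 Normalization used AC90 stimulation (300 pM IL-6) and AC90 inhibition (125 nM pan-JAK inhibitor at 40 pM IL-6). The underlying signal is SIE-driven beta-lactamase in ME-180 cells after 5 h IL-6 exposure with compound.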

The target in assay [6] is Glucocorticoid receptor (Homo sapiens) (UniProt P04150). The experiment in a line: GR-GFP Redistribution (AID 450;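 active = compounds whose dose series gives a full or clear partial fitted curve of increased nuclear translocation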; also: potency is read from the fitted curve at half-maximal effect). The settings on record: U2OS GR-GFP nuclear translocation, laser cytometry, 2 h.
For assay [7] the target is unchanged. Kind of assay: GR-EFC Redistribution (AID 451; calls by dose curve; also: potency is read from the fitted curve at half-maximal effect). To be noted: CHO-K1 GR-EFC translocation, beta-gal luminescence, 2 h. Put shortly: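 CHO-K1 cells expressing nuclear EA and GR-ED fragments of b-gal; compounds titrated up to 46 uM final, 2 h at 37 C. GR nuclear translocation read as complemented b-gal luminescence after 1 h RT detection.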
The target in assay [8] is Mitogen-activated protein kinase 10 (Mus musculus) (UniProt Q61831). Kind of assay: JNK3 AlphaScreen Assay (AID 530).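 Also: kinase came from lysate of stimulated human HepG2 cells; signal reports phosphorylation of biotinylated GST-cJun 1-79 at Ser73 with 10 µM ATP; % is scaled to controls: 0 for no effect and ±100 for the full control effect.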 To be noted: JNK3 lysate, c-Jun phosphorylation; series mostly up to 11.4 µM. Put shortly: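 Activity was read by AlphaScreen after JNK3-containing HepG2 lysate (cytokine pre-activated) phosphorylated biotinylated GST-cJun with 10 uM ATP at room temperature. Phospho-Ser73 cJun antibody with Protein-A acceptor beads provided detection.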
(Alpha assays give light when donor and acceptor beads are brought close together.)

Assay [9] concerns the target 3',5'-cyclic-AMP phosphodiesterase 4B (Homo sapiens) (UniProt Q07343). The experiment in a line: qHTS Assay for Inhibitors of PDE-IV (AID 607; active = well fitted activation curve with a large enough effect in the main read-out, with a control signal flat, not every such curve was filed as active; also: % of control where 0% means no effect). The settings on record: HEK293 ACTOne CNG channel cells, membrane potential fluorescence; series mostly up to 22.9 µM. Put shortly: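 HEK293 ACTOne cells with CNG channel (1000/well), endogenous PDE4; membrane potential dye, compounds up to 22.9 uM final. Fluorescence Ex 535/Em 590; RO 20-1724 (100 uM final) as reference.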
(qHTS replaces the single test concentration by a dilution series.)

Chain of Lysosomal acid glucosylceramidase (Homo sapiens) (P04062 whole entry, looked up): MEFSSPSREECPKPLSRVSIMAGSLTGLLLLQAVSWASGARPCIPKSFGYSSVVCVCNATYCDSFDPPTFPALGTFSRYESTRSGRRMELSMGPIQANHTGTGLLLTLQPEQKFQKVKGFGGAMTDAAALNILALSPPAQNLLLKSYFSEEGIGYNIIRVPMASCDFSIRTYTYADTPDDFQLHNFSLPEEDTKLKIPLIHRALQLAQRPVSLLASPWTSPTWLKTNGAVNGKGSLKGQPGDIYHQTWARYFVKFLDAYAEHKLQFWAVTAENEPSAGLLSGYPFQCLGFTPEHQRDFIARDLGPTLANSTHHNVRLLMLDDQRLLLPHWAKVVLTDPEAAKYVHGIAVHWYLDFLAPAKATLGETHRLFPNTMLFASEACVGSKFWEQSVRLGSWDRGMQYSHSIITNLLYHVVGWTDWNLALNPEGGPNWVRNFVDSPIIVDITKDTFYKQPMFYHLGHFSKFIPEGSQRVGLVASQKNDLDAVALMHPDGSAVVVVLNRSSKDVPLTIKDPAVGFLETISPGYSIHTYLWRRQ
Chain of Cytochrome P450 1A2 (Homo sapiens) (P05177 whole entry, looked up): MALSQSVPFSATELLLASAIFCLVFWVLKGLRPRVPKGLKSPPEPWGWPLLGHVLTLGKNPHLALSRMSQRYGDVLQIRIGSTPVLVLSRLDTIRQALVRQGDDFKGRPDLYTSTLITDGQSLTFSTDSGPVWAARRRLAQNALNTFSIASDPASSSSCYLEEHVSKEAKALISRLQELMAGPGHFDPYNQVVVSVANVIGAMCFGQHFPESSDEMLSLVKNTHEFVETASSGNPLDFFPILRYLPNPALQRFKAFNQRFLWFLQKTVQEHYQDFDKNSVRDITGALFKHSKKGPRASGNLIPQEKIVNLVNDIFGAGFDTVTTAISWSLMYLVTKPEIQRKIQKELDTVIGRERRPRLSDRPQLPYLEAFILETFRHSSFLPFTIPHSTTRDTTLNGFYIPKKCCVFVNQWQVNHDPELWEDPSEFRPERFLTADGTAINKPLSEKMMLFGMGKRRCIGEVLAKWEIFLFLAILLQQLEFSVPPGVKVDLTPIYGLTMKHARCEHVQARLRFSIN
Chain of Glucocorticoid receptor (Homo sapiens) (P04150 whole entry, looked up, the tested form may be a part): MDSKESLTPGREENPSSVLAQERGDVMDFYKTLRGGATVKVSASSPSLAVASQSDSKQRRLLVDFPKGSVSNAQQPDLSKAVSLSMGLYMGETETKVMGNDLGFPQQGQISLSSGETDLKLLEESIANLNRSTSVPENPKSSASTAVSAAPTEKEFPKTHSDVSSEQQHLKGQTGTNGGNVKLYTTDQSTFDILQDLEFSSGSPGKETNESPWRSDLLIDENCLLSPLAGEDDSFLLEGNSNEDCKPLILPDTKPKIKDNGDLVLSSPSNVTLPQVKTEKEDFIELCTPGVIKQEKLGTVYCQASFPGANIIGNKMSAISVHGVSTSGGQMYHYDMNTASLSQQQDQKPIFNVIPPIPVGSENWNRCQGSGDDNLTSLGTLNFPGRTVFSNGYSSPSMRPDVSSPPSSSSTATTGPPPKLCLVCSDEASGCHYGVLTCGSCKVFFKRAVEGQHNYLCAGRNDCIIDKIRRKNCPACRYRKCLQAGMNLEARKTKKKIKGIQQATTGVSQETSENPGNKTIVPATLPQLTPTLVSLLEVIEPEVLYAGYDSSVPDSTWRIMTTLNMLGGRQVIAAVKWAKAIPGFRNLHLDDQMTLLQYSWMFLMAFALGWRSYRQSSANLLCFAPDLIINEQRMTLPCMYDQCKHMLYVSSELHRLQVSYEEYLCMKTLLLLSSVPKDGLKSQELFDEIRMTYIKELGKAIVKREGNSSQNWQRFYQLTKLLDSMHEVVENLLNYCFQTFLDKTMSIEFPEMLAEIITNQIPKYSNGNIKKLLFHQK
Chain of 3',5'-cyclic-AMP phosphodiesterase 4B (Homo sapiens) (Q07343 whole entry, looked up): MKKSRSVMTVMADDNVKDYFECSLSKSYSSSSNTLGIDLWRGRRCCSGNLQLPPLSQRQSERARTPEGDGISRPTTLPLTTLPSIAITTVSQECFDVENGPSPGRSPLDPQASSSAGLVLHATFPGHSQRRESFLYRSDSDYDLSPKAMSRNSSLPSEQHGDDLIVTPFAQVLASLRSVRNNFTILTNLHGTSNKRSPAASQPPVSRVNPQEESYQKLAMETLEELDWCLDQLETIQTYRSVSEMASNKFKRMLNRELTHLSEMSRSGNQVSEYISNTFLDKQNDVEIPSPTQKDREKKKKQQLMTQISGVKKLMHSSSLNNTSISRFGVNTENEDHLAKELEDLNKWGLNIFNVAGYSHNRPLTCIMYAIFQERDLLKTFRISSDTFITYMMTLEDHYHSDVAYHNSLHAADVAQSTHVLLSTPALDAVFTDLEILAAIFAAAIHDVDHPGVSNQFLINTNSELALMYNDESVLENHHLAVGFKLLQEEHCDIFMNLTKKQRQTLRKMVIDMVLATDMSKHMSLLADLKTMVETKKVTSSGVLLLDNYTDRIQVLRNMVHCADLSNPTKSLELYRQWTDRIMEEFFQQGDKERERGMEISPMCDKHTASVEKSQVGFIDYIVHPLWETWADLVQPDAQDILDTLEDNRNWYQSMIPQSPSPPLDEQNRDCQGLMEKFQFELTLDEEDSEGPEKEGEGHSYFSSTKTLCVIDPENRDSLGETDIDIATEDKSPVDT

`CCC(=O)Nc1ncnc2ncn(C(=O)CC)c12`: the Potency in assay [1] was more than 11.4 µM; in [6], more than 46 µM; in [7], more than 9.22 µM. In addition, the activity change, negative = inhibition in assay [2] is 8.41%; in assay [4], 1.71%. For the same compound, the Potency entry in assay [3], in [8] and in assay [9] was “inactive” in each case. The activity, negative = inhibition in assay [5] is 1.38%.

Turning to `NS(=O)(=O)c1ccc(N=Nc2ccc[nH]c2=O)cc1`, the Potency is 3.95 µM (active) in assay [1], 501 nM (active) in [3], more than 46 µM in assay [6] and more than 9.22 µM in assay [7]. Also, the figures for the activity change, negative = inhibition in assay [2] and in assay [4] were -1.61% and -25.2%, respectively. In addition, in assay [5], the activity, negative = inhibition was -6.14%. For the same compound, the Potency entry in [8] and in [9] was “inactive” throughout.

Turning to `COc1ccc2[nH]c3cc4c(=O)c5cc(OC)ccc5[nH]c4cc3c(=O)c2c1`, the Potency in [1] is more than 11.4 µM; in [6], more than 46 µM; in [7], more than 9.22 µM. Also, the results for the activity change, negative = inhibition in [2], in assay [3] and in assay [4] were -2.15%, -6% [at 2.29 µM] and -1.64%, respectively. For the same compound, the activity, negative = inhibition in assay [5] was -1.86%. Further, the Potency entry in assay [8] and in [9] was “inactive” in each case.

On to `CCC(C)(C)c1ccc(Oc2cccc(C(=O)O)c2)cc1`, for which the figures for the Potency in assay [1], in assay [6] and in assay [7] were more than 11.4 µM, more than 46 µM and more than 9.22 µM, respectively. The activity change, negative = inhibition is -11.1% in assay [2] and -3.61% in assay [4]. For the same compound, the Potency result in [3], in assay [8] and in assay [9] was “inactive” in each case. Moreover, in assay [5], the activity, negative = inhibition was -0.214%.

`Nc1nc(N)c2[nH]c(CNc3ccc(C(=O)O)cc3)nc2n1`: the Potency in assay [1] was more than 11.4 µM; in assay [6], more than 46 µM; in assay [7], more than 9.22 µM. Moreover, the activity change, negative = inhibition in assay [2] was -2.88%; in [4] it was 23.3%. The Potency result in assay [3], in assay [8] and in assay [9] was “inactive” throughout. For the same compound, in assay [5], the activity, negative = inhibition is -0.181%.

Consider `CN(C(=O)c1ccncc1)c1ccccc1`, for which the Potency is more than 11.4 µM in assay [1], more than 46 µM in assay [6] and more than 9.22 µM in [7]. Further, the activity change, negative = inhibition was -3.23% in assay [2] and 6.33% in [4]. Further, the Potency result in assay [3], in assay [8] and in assay [9] was “inactive” in each case. Moreover, the activity, negative = inhibition in [5] is 0.69%.

With `[O-][N+](CCO)(CCO)c1ncnc2nc[nH]c12`, the Potency in assay [1] was more than 11.4 µM; in assay [6] it was more than 46 µM; in assay [7], more than 9.22 µM. The activity change, negative = inhibition in assay [2] is 1.99%; in assay [4], -3.2%. The Potency entry in assay [3], in [8] and in assay [9] was “inactive” throughout. In assay [5], the activity, negative = inhibition was -1.19%.

Take `COc1nc(N)nc2c1ncn2[C@@H]1C[C@H](O)[C@@H](CO)O1`: the results for the Potency in assay [1], in [6] and in [7] were more than 11.4 µM, more than 46 µM and more than 9.22 µM, respectively. Further, the activity change, negative = inhibition in [2] is 5.07%; in assay [4] it was 4.99%. Moreover, the Potency result in assay [3], in assay [8] and in assay [9] was “inactive” throughout. Moreover, the activity, negative = inhibition in assay [5] is 11.5%.

`O=C(O)c1cc(-c2ccc3cc4c(cc3c2)OCO4)nc2ccccc12`: the Potency in assay [1] was more than 11.4 µM; in assay [3], 3160 nM (active); in assay [6], more than 46 µM; in assay [7], more than 9.22 µM. The results for the activity change, negative = inhibition in assay [2] and in assay [4] were -11% and -22.2%, respectively. Further, the activity, negative = inhibition in assay [5] was -8.03%. Also, the Potency result in assay [8] and in [9] was “inactive” in each case.

On to `O=C(O)c1cc(C(=O)O)nc(C(=O)O)c1`, for which the Potency in assay [1] is more than 11.4 µM; in [6] it was more than 46 µM; in [7], more than 9.22 µM. The activity change, negative = inhibition in assay [2] is 7.15%; in [4], 0.674%. Also, the Potency entry in assay [3], in [8] and in assay [9] was “inactive” throughout. Besides, the activity, negative = inhibition in assay [5] was 3.63%.

Consider `O=c1[nH]c(=S)[nH]c2c1CN(CCCN1CCOCC1)CN2`, for which the results for the Potency in assay [1], in assay [6] and in assay [7] were more than 11.4 µM, more than 46 µM and more than 9.22 µM, respectively. The activity change, negative = inhibition is 3.35% in [2], -13.5% [at 2.29 µM] in assay [3] and 4.33% in assay [4]. For the same compound, in assay [5], the activity, negative = inhibition is 4.09%. The Potency entry in assay [8] and in assay [9] was “inactive” each time.

As to `NC(N)=N/N=C(\c1ccc(Cl)cc1)C1CC1`, the Potency was more than 11.4 µM in [1], 794 nM (active) in [3], more than 46 µM in [6] and more than 9.22 µM in [7]. Also, the activity change, negative = inhibition in [2] is 8.61%; in assay [4], -17.9%. Further, the activity, negative = inhibition in [5] was -1.61%. Moreover, the Potency entry in assay [8] and in assay [9] was “inactive” throughout.

In the case of `CCSC[C@@H](N)C(=O)O`, the Potency in assay [1] is more than 11.4 µM; in assay [6] it was more than 46 µM; in assay [7], more than 9.22 µM. For the same compound, the activity change, negative = inhibition was 5.2% in assay [2], -1.6% [at 2.29 µM] in [3] and -9.5% in assay [4]. For the same compound, the activity, negative = inhibition in assay [5] is 0.221%. The Potency entry in [8] and in [9] was “inactive” throughout.

For `Cc1cc([N+](=O)[O-])c(C)c(Br)c1C`, the Potency in [1] is more than 11.4 µM; in [3] it was 1000 nM (active); in [6], more than 46 µM; in [7], more than 9.22 µM. Besides, the results for the activity change, negative = inhibition in [2] and in assay [4] were 3.15% and -7.3%, respectively. Besides, the activity, negative = inhibition in assay [5] was 6.97%. Moreover, the Potency result in [8] and in [9] was “inactive” each time.

`C/C(=N\O)c1cccc[n+]1Cc1ccccc1`: the figures for the Potency in assay [1], in [6] and in [7] were more than 11.4 µM, more than 46 µM and more than 9.22 µM, respectively. The values for the activity change, negative = inhibition in assay [2] and in assay [4] were -1.8% and -12.3%, respectively. In addition, the Potency entry in assay [3], in [8] and in assay [9] was “inactive” throughout. The activity, negative = inhibition in assay [5] was 11.4%.
